From ChEMBL document CHEMBL3988442, “University of Dundee, Small-Polar-MMV Screening Library” (2021)
About 960 (1.5%) of roughly 66,000 compounds showed an effect of 50% or more. Many of the other results were omitted from the sample, so strong results are more common in it than they were.

Test system: Trypanosoma brucei
Assay: Trypanosoma brucei 72 hour study
Type: functional, organism-based
Design: scale not given: in the data most compounds retested in dose-response had high values

## O=C1OCCN1CCCN1CCCC1c1ccc(O)cc1 (stereo not given)
30.3 µM, […]
  Percent Effect: -41.53%

## CNC(=O)NC(=O)CN1CCCC(Cc2ccccc2OC)C1 (stereo not given)
30.3 µM, […]
  Percent Effect: 26.83%

## Cc1c(Cl)cccc1S(=O)(=O)NCC(O)c1cccn1C (stereo not given)
30.3 µM, […]
  Percent Effect: 15.12%

## CN1CC2(CCN(Cc3cccnc3)CC2)c2cc(F)ccc21
30.3 µM, […]
  Percent Effect: -24.44%

## CN1CCC(CCc2ccnc(NC(=O)c3ccccn3)c2)CC1
30.3 µM, […]
  Percent Effect: 24.76%

## CCN(CC)Cc1cc(=O)n2c(n1)CN(C(=O)c1ccc[nH]1)CCC2
30.3 µM, […]
  Percent Effect: 11.69%

## Cl.Clc1ccc(-c2ccc(C3CNCCO3)nc2)cc1 (stereo not given)
30.3 µM, […]
  Percent Effect: 98.64%

## NC(=O)COc1ccc(C2NC(=O)CN2Cc2ccc(Br)cc2)cc1 (stereo not given)
30 µM, 30.03 µM
  Percent Effect: -15.28%

## Cc1ccc(-c2ccccc2CC2CNCCNC2=O)c(C)c1.Cl (stereo not given)
30.3 µM, […]
  Percent Effect: 25.6%

## Cc1nc(N)c2ccc(C3CCCCN3)nc2n1.Cl (stereo not given)
30.3 µM, […]
  Percent Effect: -17.89%

## CSc1ccc(-c2nc(CN3C[C@@H](C)NC[C@@H]3C)c(C)o2)cc1
30.3 µM, […]
  Percent Effect: 65.6%

## CN1CCN(c2nc(-c3cnn(C)c3)cs2)CC1
30 µM, 30.03 µM
  Percent Effect: -14.69%

## CC(=O)N(C)C1CCN(C(=O)c2cccc3c2ccn3C)CC1
30.3 µM, […]
  Percent Effect: 1.635%

## COCCNC(=O)[C@H]1C[C@@H]2CCN(c3ncccn3)C[C@H]2O1.O=C(O)C(F)(F)F
30.3 µM, […]
  Percent Effect: -89.35%

## CN(C)C(=O)CN1CCC(c2c(C(N)=O)sc3ncccc23)C1 (stereo not given)
30.3 µM, […]
  Percent Effect: -20.96%

## Cc1nnsc1C(=O)NCc1nn(C)c2c1CCCC2
30 µM, 30.03 µM
  Percent Effect: 10.26%

## CCNC(=O)[C@@H]1C[C@@H](N)CN1Cc1ccc(Sc2ccc(C)cc2)o1
30.3 µM, […]
  Percent Effect: 100.1%

## COc1cc(CCC(=O)N2CCC(c3cc4ncc(C)nc4[nH]3)C2)on1 (stereo not given)
30.3 µM, […]
  Percent Effect: 31.83%

## Cc1ccc(N2CCC3(CCN(C(=O)c4ccsc4)CC3)CC2)nn1
30 µM, 30.03 µM
  Percent Effect: 20.14%

## O=C(CN1CCCC(c2ccn[nH]2)C1)Nc1nc2c(s1)CCCC2 (stereo not given)
30.3 µM, […]
  Percent Effect: 99.87%

## Cc1cc(C2CCCN(CCNS(=O)(=O)c3ccccc3)C2)n[nH]1 (stereo not given)
30.3 µM, […]
  Percent Effect: 50.6%
10 mM, 10 mM as filed; unlikely as a test dose
  Percent Effect: -10.85%

## O=C(CN1CCCC(c2ccn[nH]2)C1)N1CCCc2ccccc21 (stereo not given)
30 µM, 30.03 µM
  Percent Effect: -60.51%

## O=C(CN1CCCC(c2ccn[nH]2)C1)Nc1nncs1 (stereo not given)
30.3 µM, […]
  Percent Effect: 7.116%

## Cc1cc(C2CCCN(CC(=O)Nc3nc4c(s3)CCC4)C2)n[nH]1 (stereo not given)
30.3 µM, […]
  Percent Effect: 99.45%

## Cc1cc(C2CCCN(CC(=O)N3CCCc4ccccc43)C2)n[nH]1 (stereo not given)
30 µM, 30.03 µM
  Percent Effect: 1.182%

## O=C(CN1CCCC(c2ccn[nH]2)C1)Nc1nc2c(s1)CCC2 (stereo not given)
30.3 µM, […]
  Percent Effect: 99.68%

## Cc1nnc(NC(=O)CN2CCCC(c3ccn[nH]3)C2)s1 (stereo not given)
30.3 µM, […]
  Percent Effect: -16.15%

## Cc1cc(C2CCCN(CCS(=O)(=O)c3ccccc3)C2)n[nH]1 (stereo not given)
30.3 µM, […]
  Percent Effect: -11.09%
10 mM, 10 mM as filed; unlikely as a test dose
  Percent Effect: -44.58%

## Cc1cc(C2CCCN(CCCS(=O)(=O)c3ccccc3)C2)n[nH]1 (stereo not given)
30 µM, 30.03 µM
  Percent Effect: -28.48%

## Cc1cc(C2CCCN(CC(=O)N3CCc4ccccc43)C2)n[nH]1 (stereo not given)
30 µM, 30.03 µM
  Percent Effect: -0.2301%

## O=C(O)c1cccc(CN2CCCC(c3ccn[nH]3)C2)c1 (stereo not given)
30.3 µM, […]
  Percent Effect: -0.7278%

## CC(C)N1CCC2(CCNCC2)C1=O.Cl
30.3 µM, […]
  Percent Effect: -13.71%

## Cc1cccc(CN2C(=O)CCC23CCN(c2ncc(F)cn2)CC3)n1.O=C(O)C(F)(F)F
30.3 µM, […]
  Percent Effect: 6.517%

## O=C(Nc1cnccn1)[C@H]1CO[C@H]2CCN(c3ncc(F)cn3)C[C@H]2C1.O=C(O)C(F)(F)F
30.3 µM, […]
  Percent Effect: -3.537%

## Cc1cccc(CN2C(=O)CCC23CCN(c2ccccn2)CC3)n1.O=C(O)C(F)(F)F.O=C(O)C(F)(F)F
30.3 µM, […]
  Percent Effect: -36.28%

## COc1ccccc1C(=O)NCCC(=O)Nc1c(C)nn(C)c1C
30 µM, 30.03 µM
  Percent Effect: -36.41%

## CCC(C)C(=O)Nc1ccc2oc(=O)n(CCN(C)C)c2c1 (stereo not given)
30 µM, 30.03 µM
  Percent Effect: -15.08%

## Cc1cn2c(n1)C(CNCC1=Cc3ccccc3OC1)CCC2 (stereo not given)
30.3 µM, […]
  Percent Effect: 49.61%

## Cc1cn2c(n1)C(CNCc1ccc(C)s1)CCC2 (stereo not given)
30.3 µM, […]
  Percent Effect: -3.779%

## Cc1cn2c(n1)C(CNCC1=Cc3cc(Cl)ccc3OC1)CCC2 (stereo not given)
30.3 µM, […]
  Percent Effect: 99.66%

## O=C(Cc1cccc(F)c1)N1CCc2ncnc(NC3CCC3)c2CC1
30.3 µM, […]
  Percent Effect: -72.72%

## CN(C)C(=O)N1CCC2(CC1)CCN(c1ncccn1)C2.O=C(O)C(F)(F)F
30.3 µM, […]
  Percent Effect: -41.17%

## Cc1ccsc1-c1nnc(C2CCN(Cc3ccc(F)cc3)CC2)o1
30.3 µM, […]
  Percent Effect: 56.66%

## Cc1ncsc1-c1nnc(C2CCN(Cc3ccc(F)cc3)CC2)o1
30.3 µM, […]
  Percent Effect: -21.24%

## Cc1ncsc1-c1nnc(C2CCN(Cc3ccc(Cl)cc3)CC2)o1
30.3 µM, […]
  Percent Effect: 0.5336%

## CN(C)C(=O)COCc1cncc2c1CCN(C1CCOCC1)C2.O=C(O)C(F)(F)F.O=C(O)C(F)(F)F
30.3 µM, […]
  Percent Effect: -55.36%

## O=C1CC(c2cccc(Cl)c2)c2snc(C(=O)O)c2N1 (stereo not given)
30.3 µM, […]
  Percent Effect: -31.06%

## CN1CCC(Oc2ccc(NC(=O)c3ccccc3Br)cc2)CC1
30 µM, 30.03 µM
  Percent Effect: 65.56%
